Several values for one entry are separate records, joined by “and”; a condition that tells them apart may be missing. Equal values may be shown once. Unmarked numbers belong to inactive results. Inconclusive results are not listed. Activity calls are given as the source filed them. Unless noted, calls follow the shape of the dose curve; as a rule, active = well fitted curve in the direction sought with a large enough effect; inconclusive = small, poorly fitted or top-dose-only effect, or another doubt; inactive = no such curve, though single readings can be large; an effect the other way counts as inactive or inconclusive.

Assay [1] deals with Cytochrome P450 1A2 (Homo sapiens) (UniProt P05177). As to the kind of experiment: p450-cyp1a2 (AID 410; calls by dose curve; also: potency is read from the fitted curve at half-maximal effect). Summed up:
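O-Demethylation of luciferin 6' methyl ether by human CYP1A2 is monitored as luciferase luminescence. Substrate sits at Km (100uM); enzyme is 20nM. Values are scaled to 57 uM furafylline as maximal inhibition.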

A short description of assay [2]: NFAT Signaling Pathway (AID 444; active = well fitted curve in either direction with a large enough effect, not every such curve was filed as active;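 also: carbachol stimulus at about its EC50 of 1 µM final; % is scaled to controls: 0 for no effect and ±100 for the full control effect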). The conditions noted are these: Jurkat NFAT-bla M1, carbachol, beta-lactamase ratio, 5 h; at 38 µM (top of the series). In short, it runs like this:
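Read-out: CCF4 FRET ratio (460 nm/530 nm) after 1 h RT dye loading, used for %activity and AC50 from titration series. Cells: Jurkat NFAT-β-lactamase/M1 line, treated with compound plus 1 uM carbachol for 5 h, 37 °C.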

The target of assay [3] is Glucocorticoid receptor (Homo sapiens) (UniProt P04150). The experiment in a line: GR-GFP Redistribution (AID 450;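 active = compounds whose dose series gives a full or clear partial fitted curve of increased nuclear translocation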; also: potency is read from the fitted curve at half-maximal effect). The conditions noted are these: U2OS GR-GFP nuclear translocation, laser cytometry, 2 h.
Assay [4] has the same target. As to the kind of experiment: GR-EFC Redistribution (AID 451; calls by dose curve; also: potency is read from the fitted curve at half-maximal effect). The conditions noted are these: CHO-K1 GR-EFC translocation, beta-gal luminescence, 2 h. In short, it runs like this: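 Translocation of GR-ED fusion to nuclear EA restores b-gal, read by luminescence after 1 h room-temperature detection. Engineered CHO-K1 biosensor cells, 1,000/well, exposed 2 h at 37 C to titrations up to 46 uM final.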

Assay [5] addresses Mitogen-activated protein kinase 10 (Mus musculus) (UniProt Q61831). As to the kind of experiment: JNK3 AlphaScreen Assay (AID 530; active = well fitted curve in either direction with a large enough effect, not every such curve was filed as active;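 also: kinase came from lysate of stimulated human HepG2 cells; signal reports phosphorylation of biotinylated GST-cJun 1-79 at Ser73 with 10 µM ATP; % is scaled to controls: 0 for no effect and ±100 for the full control effect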). Summed up:
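qHTS titrations with 15 min compound pre-incubation before adding ATP (10 uM final). Read-out: AlphaScreen of Ser73-phosphorylated biotin-GST-cJun using HepG2 lysate JNK3 activated by IL-1β and TNFα.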
Background: Bead proximity is the source of the signal in Alpha formats.

In assay [6] the target is 3',5'-cyclic-AMP phosphodiesterase 4B (Homo sapiens) (UniProt Q07343). As to the kind of experiment: qHTS Assay for Inhibitors of PDE-IV (AID 607; active = well fitted activation curve with a large enough effect in the main read-out, with a control signal flat, not every such curve was filed as active; also: % of control where 0% means no effect). In short, it runs like this: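 The readout is membrane depolarisation from a cAMP-sensing CNG channel, detected with a potential dye at ex 535/em 590. Cells were HEK293-derived (endogenous PDE-IV) at 1000 cells/well, titrated up to 22.9 uM final.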
Background: Quantitative high-throughput screening tests each substance at several concentrations.

The target in assay [7] is Guanine nucleotide-binding protein G(i) subunit alpha-1 (Homo sapiens) (UniProt P63096). As to the kind of experiment: qHTS Assay for Inhibitors of RGS12 GoLoco Motif Activity (Green Fluorophore) (AID 879).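 Also: 0% = labeled peptide with Gαi1 and full inhibition = labeled peptide alone without protein; negative values mean loss of peptide binding seen as reduced polarization.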 Summed up: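 A drop in FITC polarization marked displacement of the FITC-tagged RGS12 GoLoco peptide (10 nM) from Gαi1 (50 nM). Compounds were incubated 10 min at room temperature in Tris pH 7.5 buffer containing 150 mM NaCl, 0.1 mM GDP and 0.05% NP40; unlabeled peptide titration served as control.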

Assay [8] deals with Cytochrome P450 2C9 (Homo sapiens) (UniProt P11712). The experiment in a line: qHTS Assay for Inhibitors and Substrates of Cytochrome P450 2C9 (AID 883). Also: potency is read from the fitted curve at half-maximal effect; nearly all actives have a fitted effect of over 60% in size. In short, it runs like this:
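Turnover of Luciferin-H (100uM, KM) by 10nM human CYP2C9 was measured over 60 min at 37C with NADPH regeneration; inhibitors and some substrates reduce luminescence. Data normalized to sulphaphenazole 57uM.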

Assay [9] deals with Cytochrome P450 3A4 (Homo sapiens) (UniProt P08684). As to the kind of experiment: qHTS Assay for Inhibitors and Substrates of Cytochrome P450 3A4 (AID 884). Also: potency is read from the fitted curve at half-maximal effect; nearly all actives have a fitted effect of over 50% in size. Summed up:
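Luminescent readout of luciferin produced by CYP3A4 (20 nM) dealkylation of Luciferin-PPXE, 25 uM (its KM). NADPH-driven reaction ran 60 min at RT after 10 min compound preincubation; data scaled to 57 uM ketoconazole as 100% inhibition.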

Assay [10] shares this target. The experiment in a line: qHTS Assay for Activators of Cytochrome P450 3A4 (AID 885). Also: nearly all actives have a fitted effect of over 65% in size. Summed up:
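Activators are scored by enhanced luminescence from CYP3A4 conversion of luciferin-PPXE (25uM, equal to KM) to luciferin, after 60 min at RT with an NADPH-regenerating system.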

Assay [11] addresses Muscarinic acetylcholine receptor M1 (Rattus norvegicus) (UniProt P08482). The experiment in a line: qHTS Assay for Antagonists of Acetylcholine Muscarinic M1 Receptor: Kinetic Measurement of Intracellular Calcium Response (AID 943).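 Also: Fluo-4 calcium signal as peak divided by basal fluorescence over 4 min; nearly all actives have a fitted effect of over 75% in size.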 In short, it runs like this: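 Antagonism is measured as inhibition of the carbachol-evoked calcium rise in CHO cells transfected with rat M1. Cells are dye-loaded, exposed to compound for 10 min, then stimulated with 100 nM carbachol (EC80).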

In assay [12] the target is Pyruvate kinase (Leishmania mexicana) (UniProt Q27686). The experiment in a line: qHTS Validation Assay for Inhibitors of Leishmania Mexicana Pyruvate Kinase (AID 945).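 Also: 0% = DMSO only neutral control wells.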 Summed up:
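qHTS eight-point titrations against 0.2 nM LmPYK (E451W) in imidazole buffer pH 7.2 with 0.5 mM PEP, 0.1 mM ADP; 1 h, room temperature. Readout: PKLight luminescence, normalized to neutral DMSO wells.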

For assay [13], the target named is Pyruvate kinase PKM (Homo sapiens) (UniProt P14618). The experiment in a line: qHTS Assay for Activators of Human Muscle Pyruvate Kinase (AID 954; active = well fitted curve in the direction sought with a large enough effect, not every such curve was filed as active;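 also: 0% = uninhibited enzyme and -100% = no enzyme or full thiadiazolimine inhibition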). In short, it runs like this: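 PKM2, human, >95% pure, 0.1 nM; PEP 0.5 mM (Km), ADP 0.1 mM; 50 mM imidazole pH 7.2, 50 mM KCl, 0.01% Tween 20, 0.05% BSA; 1 h RT; luciferase luminescence readout.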
The target in assay [14] is Alpha-galactosidase A (Homo sapiens) (UniProt P06280). The experiment in a line: Counterscreen for Glucocerebrosidase Inhibitors: qHTS Assay for Human alpha-Galactosidase at pH 4.5 (AID 992). Also: 0% is about no effect. Summed up: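 Fluorogenic 4-MU alpha-D-galactoside (80 uM) hydrolysis, 2 nM enzyme, pH 4.5 citrate buffer + 0.005% Tween-20; 20 min RT; NaOH/glycine pH 10 stop; Ex365/Em440. Compounds titrated 0.7 nM–77 uM; Hill-equation AC50.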
A general note: A counterscreen serves to expose hits that act by an unwanted route or on another target.

Assay [15] has as its target alpha-glucosidase (Oryza sativa, rice) (UniProt Q653V4). The experiment in a line: Counterscreen for Glucocerebrosidase Inhibitors: qHTS Assay for Rice alpha-Glucosidase at pH 5.0 (AID 997).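 Also: 0% = full activity with enzyme and -100% = basal without enzyme.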 Summed up:
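Endpoint fluorogenic assay at pH 5.0: compounds (0.7 nM to 77 uM) titrated against 4 nM rice enzyme and 400 uM 4-MU-alpha-glucoside for 20 min at room temperature; NaOH/glycine stop, read ex 365/em 440 nm, Hill-fitted AC50.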

Assay [16] in a line: Validation of Assay for Modulators of Lamin A Splicing (AID 1459; active = well fitted curve in the direction sought with a large enough effect in the signal ratio; the % refers to the signal ratio;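 also: cells exposed to compound for two days before reading; 0% is about no effect; ratio rise marks activators and ratio drop marks inhibitors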). Summed up: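 HeLa S3 lamin A-EGFP/DsRed2 stable clone, 600 cells/well, Opti-MEM 2% FBS; compounds by pin tool; 48 hrs, 37 °C/5% CO2; Acumen 488 nm scan, objects 10-100 um; GFP/RFP intensity ratio.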
Assay [17] deals with DNA repair nuclease/redox regulator APEX1 (Homo sapiens) (UniProt P27695). As to the kind of experiment: qHTS Validation Assay for Inhibitors of the Human Apurinic/apyrimidinic Endonuclease 1 (APE1) (AID 1705;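 also: TAMRA fluorescence gain over two minutes as APE1 cuts a quenched THF abasic duplex; % is scaled to controls: 0 for no effect and ±100 for the full control effect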). Summed up: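 qHTS, 1536-well. APE1 + cpd 15 min RT → 50 nM TAMRA/BHQ-2 THF-abasic dsDNA substrate → kinetic fluorescence, 3 reads/60 s; delta(read3−read1) = reaction progress. No-enzyme buffer = negative control.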

Assay [18] in a line: Counterscreen for APE1 Inhibitors: Fluorescent Dye Displacement Validation Assay (AID 1707).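 Also: plate controls were ThO with dsDNA and no compound for no effect and ThO without dsDNA for full effect.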 In short, it runs like this: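 Endpoint fluorescence read at 480 nm excitation / 540 nm emission; DNA-binding compounds lower signal by displacing 250 nM Thiazole Orange from 50 nM dsDNA containing a tetrahydrofuran abasic site, Tris-HCl pH7.5 buffer with NaCl and MgCl2.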
The target in assay [19] is Endonuclease 4 (Escherichia coli (strain K12)) (UniProt P0A6C1). As to the kind of experiment: Counterscreen for APE1 Inhibitors: qHTS Validation Assay for Inhibitors of Endonuclease IV (AID 1708). Also: % is scaled to controls: 0 for no effect and ±100 for the full control effect. Summed up:
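Incision of a double-stranded 50 nM TAMRA/BHQ-2 abasic substrate was followed kinetically (525/598 nm, reads every 60 s) after 15 min enzyme–compound preincubation with 2 nM EndoIV in pH 7.5 Tris buffer with MgCl2, DTT and Tween-20; concentration-response format.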

Assay [20] is described as follows: qHTS for differential inhibitors of proliferation of Plasmodium falciparum line 7G8 (AID 1815).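 Also: potency is read from the fitted curve at half-maximal effect; parasite growth measured after three days of incubation.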
A short description of assay [21]: qHTS for differential inhibitors of proliferation of Plasmodium falciparum line GB4 (AID 1816).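 Also: potency is read from the fitted curve at half-maximal effect; parasite growth measured after 72 h incubation.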 The conditions noted are these: Potency: Plasmodium falciparum GB4 proliferation inhibition.
Assay [22] in a line: qHTS for differential inhibitors of proliferation of Plasmodium falciparum line 3D7 (AID 1876). Also: potency is read from the fitted curve at half-maximal effect.

Chain of Glucocorticoid receptor (Homo sapiens) (P04150 whole entry, looked up, the tested form may be a part): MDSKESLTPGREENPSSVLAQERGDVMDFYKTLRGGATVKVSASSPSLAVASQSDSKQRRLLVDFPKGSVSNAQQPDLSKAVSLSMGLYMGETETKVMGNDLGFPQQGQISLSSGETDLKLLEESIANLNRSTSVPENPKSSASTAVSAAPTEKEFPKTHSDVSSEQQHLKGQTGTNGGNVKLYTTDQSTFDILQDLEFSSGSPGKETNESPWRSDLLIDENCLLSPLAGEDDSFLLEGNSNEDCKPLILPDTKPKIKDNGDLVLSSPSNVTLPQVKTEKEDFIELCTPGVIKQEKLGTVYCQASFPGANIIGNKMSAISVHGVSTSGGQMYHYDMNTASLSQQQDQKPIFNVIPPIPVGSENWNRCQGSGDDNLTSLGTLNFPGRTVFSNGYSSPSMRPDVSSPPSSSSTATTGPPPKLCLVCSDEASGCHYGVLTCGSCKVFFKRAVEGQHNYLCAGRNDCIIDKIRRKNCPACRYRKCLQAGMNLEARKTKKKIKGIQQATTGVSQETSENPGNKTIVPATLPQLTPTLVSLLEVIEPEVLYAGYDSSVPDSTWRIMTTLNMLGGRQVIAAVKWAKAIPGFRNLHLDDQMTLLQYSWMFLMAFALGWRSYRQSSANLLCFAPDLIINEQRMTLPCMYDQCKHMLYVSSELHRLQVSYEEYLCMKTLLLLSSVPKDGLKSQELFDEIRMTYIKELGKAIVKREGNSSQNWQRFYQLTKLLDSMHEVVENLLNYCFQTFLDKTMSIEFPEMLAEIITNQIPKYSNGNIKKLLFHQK
Chain of Cytochrome P450 3A4 (Homo sapiens) (P08684 whole entry, looked up): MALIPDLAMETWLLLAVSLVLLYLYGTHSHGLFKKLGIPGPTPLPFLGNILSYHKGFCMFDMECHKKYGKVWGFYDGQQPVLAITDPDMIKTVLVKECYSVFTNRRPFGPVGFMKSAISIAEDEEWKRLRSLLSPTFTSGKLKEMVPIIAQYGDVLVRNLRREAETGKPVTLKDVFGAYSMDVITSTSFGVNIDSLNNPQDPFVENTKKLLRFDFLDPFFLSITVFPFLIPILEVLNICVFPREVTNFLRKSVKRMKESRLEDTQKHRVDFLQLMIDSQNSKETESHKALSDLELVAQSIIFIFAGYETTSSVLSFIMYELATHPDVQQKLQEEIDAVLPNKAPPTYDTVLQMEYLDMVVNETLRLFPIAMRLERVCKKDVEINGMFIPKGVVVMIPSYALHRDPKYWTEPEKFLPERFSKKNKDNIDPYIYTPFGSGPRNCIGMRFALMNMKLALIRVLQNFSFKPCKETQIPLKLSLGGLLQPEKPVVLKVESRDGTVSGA
Chain of 3',5'-cyclic-AMP phosphodiesterase 4B (Homo sapiens) (Q07343 whole entry, looked up): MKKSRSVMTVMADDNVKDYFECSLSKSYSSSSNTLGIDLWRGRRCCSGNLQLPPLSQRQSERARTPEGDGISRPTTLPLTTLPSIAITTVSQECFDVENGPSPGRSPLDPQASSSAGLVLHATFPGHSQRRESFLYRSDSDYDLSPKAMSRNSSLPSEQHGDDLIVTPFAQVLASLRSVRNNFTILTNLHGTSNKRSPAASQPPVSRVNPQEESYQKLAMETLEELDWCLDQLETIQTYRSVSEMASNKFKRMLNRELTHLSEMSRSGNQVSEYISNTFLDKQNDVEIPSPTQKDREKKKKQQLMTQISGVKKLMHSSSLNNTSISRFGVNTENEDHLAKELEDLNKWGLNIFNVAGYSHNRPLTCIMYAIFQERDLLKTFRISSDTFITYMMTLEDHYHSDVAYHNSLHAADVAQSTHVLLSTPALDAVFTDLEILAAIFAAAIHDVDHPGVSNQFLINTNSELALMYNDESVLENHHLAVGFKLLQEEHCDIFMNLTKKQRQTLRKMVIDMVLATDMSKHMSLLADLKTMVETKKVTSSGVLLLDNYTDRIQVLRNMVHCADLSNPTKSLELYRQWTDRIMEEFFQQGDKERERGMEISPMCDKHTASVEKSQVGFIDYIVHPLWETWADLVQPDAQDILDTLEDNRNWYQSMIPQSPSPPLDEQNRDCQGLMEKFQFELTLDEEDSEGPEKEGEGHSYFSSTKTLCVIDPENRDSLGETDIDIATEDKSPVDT
Chain of Cytochrome P450 2C9 (Homo sapiens) (P11712 whole entry, looked up): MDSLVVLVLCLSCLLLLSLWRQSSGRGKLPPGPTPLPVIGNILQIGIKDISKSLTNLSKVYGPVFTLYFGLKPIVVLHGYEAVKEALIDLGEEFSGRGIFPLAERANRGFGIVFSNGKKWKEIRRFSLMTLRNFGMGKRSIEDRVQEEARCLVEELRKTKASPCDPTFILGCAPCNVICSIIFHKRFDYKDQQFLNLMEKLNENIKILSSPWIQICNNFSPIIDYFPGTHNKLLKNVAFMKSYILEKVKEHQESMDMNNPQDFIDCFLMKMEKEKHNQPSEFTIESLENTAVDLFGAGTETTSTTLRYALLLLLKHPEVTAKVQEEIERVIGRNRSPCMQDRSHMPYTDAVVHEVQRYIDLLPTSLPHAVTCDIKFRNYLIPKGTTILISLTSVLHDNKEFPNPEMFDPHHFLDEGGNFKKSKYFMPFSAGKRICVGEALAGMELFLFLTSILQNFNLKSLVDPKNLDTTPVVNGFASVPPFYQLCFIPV
Chain of Cytochrome P450 1A2 (Homo sapiens) (P05177 whole entry, looked up): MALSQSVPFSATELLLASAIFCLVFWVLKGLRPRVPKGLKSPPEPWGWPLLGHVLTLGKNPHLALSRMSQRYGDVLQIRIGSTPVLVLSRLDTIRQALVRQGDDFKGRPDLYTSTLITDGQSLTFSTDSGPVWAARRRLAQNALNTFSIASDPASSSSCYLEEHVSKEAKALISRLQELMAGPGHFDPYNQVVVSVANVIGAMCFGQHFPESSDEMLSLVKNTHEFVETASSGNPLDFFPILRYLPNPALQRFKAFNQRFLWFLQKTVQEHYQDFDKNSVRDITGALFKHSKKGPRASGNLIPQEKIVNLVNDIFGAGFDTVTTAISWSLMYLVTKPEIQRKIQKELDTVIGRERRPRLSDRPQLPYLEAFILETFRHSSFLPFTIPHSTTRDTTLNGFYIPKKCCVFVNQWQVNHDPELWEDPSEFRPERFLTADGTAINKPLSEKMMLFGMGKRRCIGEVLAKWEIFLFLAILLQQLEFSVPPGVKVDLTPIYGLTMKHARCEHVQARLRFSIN
Chain of Alpha-galactosidase A (Homo sapiens) (P06280 whole entry, looked up): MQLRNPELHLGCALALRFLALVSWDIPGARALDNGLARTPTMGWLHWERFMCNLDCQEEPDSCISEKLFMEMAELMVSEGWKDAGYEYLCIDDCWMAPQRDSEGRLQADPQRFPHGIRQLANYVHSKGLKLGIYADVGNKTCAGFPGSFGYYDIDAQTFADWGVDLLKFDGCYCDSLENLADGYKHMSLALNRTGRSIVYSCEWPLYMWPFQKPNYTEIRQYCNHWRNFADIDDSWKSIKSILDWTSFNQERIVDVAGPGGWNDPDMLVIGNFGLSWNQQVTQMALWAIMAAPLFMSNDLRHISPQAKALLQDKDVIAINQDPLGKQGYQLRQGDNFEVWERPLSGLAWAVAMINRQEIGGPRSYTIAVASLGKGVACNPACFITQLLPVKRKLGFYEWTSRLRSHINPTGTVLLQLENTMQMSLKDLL
Chain of Muscarinic acetylcholine receptor M1 (Rattus norvegicus) (P08482 whole entry, looked up): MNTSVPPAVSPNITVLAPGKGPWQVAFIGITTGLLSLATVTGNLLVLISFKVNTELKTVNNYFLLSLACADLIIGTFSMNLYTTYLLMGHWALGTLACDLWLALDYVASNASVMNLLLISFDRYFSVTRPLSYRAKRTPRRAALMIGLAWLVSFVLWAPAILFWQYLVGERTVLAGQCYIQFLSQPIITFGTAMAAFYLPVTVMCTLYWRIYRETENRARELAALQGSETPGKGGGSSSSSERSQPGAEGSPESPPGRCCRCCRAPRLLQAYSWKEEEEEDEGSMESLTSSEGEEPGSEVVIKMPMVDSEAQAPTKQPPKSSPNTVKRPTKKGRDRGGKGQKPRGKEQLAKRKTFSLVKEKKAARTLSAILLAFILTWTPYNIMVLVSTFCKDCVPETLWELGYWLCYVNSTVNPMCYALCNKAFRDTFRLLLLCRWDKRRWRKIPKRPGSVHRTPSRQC
Chain of Guanine nucleotide-binding protein G(i) subunit alpha-1 (Homo sapiens) (P63096 whole entry, looked up): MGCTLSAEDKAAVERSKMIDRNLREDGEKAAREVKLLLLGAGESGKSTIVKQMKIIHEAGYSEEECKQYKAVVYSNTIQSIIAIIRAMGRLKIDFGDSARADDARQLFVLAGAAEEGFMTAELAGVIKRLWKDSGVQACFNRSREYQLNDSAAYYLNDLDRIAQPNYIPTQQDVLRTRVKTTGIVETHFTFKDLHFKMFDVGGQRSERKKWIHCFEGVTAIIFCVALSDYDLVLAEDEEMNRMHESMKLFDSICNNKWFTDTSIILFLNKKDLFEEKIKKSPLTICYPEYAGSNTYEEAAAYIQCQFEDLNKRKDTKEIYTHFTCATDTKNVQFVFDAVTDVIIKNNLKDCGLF
Chain of Pyruvate kinase PKM (Homo sapiens) (P14618 whole entry, looked up): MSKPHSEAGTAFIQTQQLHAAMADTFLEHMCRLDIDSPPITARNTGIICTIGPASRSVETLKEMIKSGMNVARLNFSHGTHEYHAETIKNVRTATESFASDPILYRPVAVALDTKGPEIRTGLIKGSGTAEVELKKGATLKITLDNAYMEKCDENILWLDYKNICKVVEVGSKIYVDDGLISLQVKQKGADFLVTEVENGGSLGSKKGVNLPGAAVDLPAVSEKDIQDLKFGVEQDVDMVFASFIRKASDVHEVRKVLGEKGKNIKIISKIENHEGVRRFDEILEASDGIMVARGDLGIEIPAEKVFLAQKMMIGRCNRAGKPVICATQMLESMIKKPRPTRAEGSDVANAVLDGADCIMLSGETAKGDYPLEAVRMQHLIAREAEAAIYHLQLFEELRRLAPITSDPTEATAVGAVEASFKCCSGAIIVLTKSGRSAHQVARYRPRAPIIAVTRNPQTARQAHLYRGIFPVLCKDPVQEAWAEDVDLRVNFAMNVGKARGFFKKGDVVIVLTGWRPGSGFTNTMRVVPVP

With `COc1cc2c(cc1C(F)(F)F)N(C(=O)Nc1cc(F)cc(-c3cccnc3)c1)CC2`, the Potency in [1] was 794 nM (active) and 316 nM (active); in [3], over 46 µM; in assay [4] it was over 46 µM; in assay [8], 10 µM (active) and 794 nM (active); in [9] it was 2.51 µM (active); in [20], 2 µM (active). Besides, the results for the Potency in assay [21] and in assay [22] were 2.24 µM (active) and 1.58 µM (active), respectively. Moreover, in assay [2], the activity change, negative = inhibition was -8.89%. Moreover, the Potency result in assay [5], in assay [6], in [10], in [11], in assay [12] and in assay [17] was “inactive” throughout. For the same molecule, the Potency result in assay [18] and in assay [19] was “inactive” throughout. Moreover, the result in assay [7], in [13], in assay [14], in assay [15] and in assay [16] was inactive.

These data come from PubChem BioAssay (NCATS).
